Measured values from PubChem BioAssay (EPA / NIEHS).
Active and inactive are the calls of the source. How the source made its calls: active means hit-call score of the fitted dose curve at least 0.9, where 1 is the maximum; inactive means score below 0.9.

Assays:
Conditions in all cases: mRNA level, 48 h; actives raise or lower the signal
[1] = read-out: Intercellular Adhesion Molecule 1 (ICAM1), ICAM1 (gene 3383); assay: LTEA_HepaRG_ICAM1: Life Technologies and Expression Analysis (LTEA) Assay for Intercellular Adhesion Molecule 1 (ICAM1) using HepaRG (AID 2283507)
Outline: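 ICAM1 transcript levels measured by qRT-PCR, normalized to three housekeeping genes (ACTB, GAPDH, POLR2A), after 48 h chemical exposure of HepaRG cells. Duplicate eight-point half-log series from 100 uM in 0.5% DMSO; gain or loss fitted against vehicle.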

[2] = read-out: Insulin-like growth factor-binding protein 1 (IGFBP1), IGFBP1 (gene 3484); assay: LTEA_HepaRG_IGFBP1: Life Technologies and Expression Analysis (LTEA) Assay for Insulin-like growth factor-binding protein 1 (IGFBP1) using HepaRG (AID 2283508)
Outline: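 Read-out is qRT-PCR transcript level normalized to three housekeeping genes, fitted in both directions against 0.5% DMSO. Differentiated HepaRG cells received eight half-log concentrations (top 100 uM) in duplicate for 48 h in serum-free induction medium.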

[3] = read-out: Interleukin 6 (IL6), IL6 (gene 3569); assay: LTEA_HepaRG_IL6: Life Technologies and Expression Analysis (LTEA) Assay for Interleukin 6 (IL6) using HepaRG (AID 2283509)
Outline: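 HepaRG, ~100,000 cells/well, 48 h pre-culture; serum-free induction medium; cmpd 8-pt half-log from 100 uM, 0.5% DMSO, duplicate, 48 h. Lysis in RLT, TaqMan qRT-PCR; gain or loss vs DMSO.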

[4] = read-out: Interleukin 6 Receptor (IL6R), IL6R (gene 3570); assay: LTEA_HepaRG_IL6R: Life Technologies and Expression Analysis (LTEA) Assay for Interleukin 6 Receptor (IL6R) using HepaRG (AID 2283510)
Outline: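 Differentiated HepaRG cells, plated 48 h, then exposed in duplicate for 48 h in serum-free induction medium to 8 half-log concentrations (top 100 uM, 0.5% DMSO). IL6R mRNA measured by TaqMan qRT-PCR, normalized to ACTB/GAPDH/POLR2A; bidirectional fit vs DMSO.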

[5] = read-out: Potassium channel subfamily K member 1 (KCNK1), KCNK1 (gene 3775); assay: LTEA_HepaRG_KCNK1: Life Technologies and Expression Analysis (LTEA) Assay for Potassium channel subfamily K member 1 (KCNK1) using HepaRG (AID 2283511)
Outline: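 Gain or loss of KCNK1 mRNA is the read-out, quantified by qRT-PCR against three housekeeping genes after 48 h chemical treatment of human HepaRG liver cells. Concentrations ran from 100 uM downward in half-log steps, vehicle 0.5% DMSO.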

[6] = read-out: Keratin 19 (KRT19), KRT19 (gene 3880); assay: LTEA_HepaRG_KRT19: Life Technologies and Expression Analysis (LTEA) Assay for Keratin 19 (KRT19) using HepaRG (AID 2283512)
Outline: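 KRT19 transcript measured by TaqMan qRT-PCR, referenced to three housekeeping genes, after HepaRG cells received test chemicals for 48 h. Eight half-log concentrations, top 100 uM, 0.5% DMSO vehicle; increases and decreases both fitted.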

[7] = read-out: JUN Transcription Factor, JUN (gene 3725); assay: LTEA_HepaRG_JUN: Life Technologies and Expression Analysis (LTEA) Assay for JUN Transcription Factor using HepaRG (AID 2283513)
Outline: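 HepaRG cells, 48 h post-plating, exposed 48 h in serum-free induction medium to 8-point half-log series (top 100 uM, 0.5% DMSO), duplicate; mRNA by qRT-PCR (TaqMan, Fluidigm), normalized to ACTB/GAPDH/POLR2A; bidirectional fit vs DMSO.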

[8] = read-out: Lipase C (LIPC), LIPC (gene 3990); assay: LTEA_HepaRG_LIPC: Life Technologies and Expression Analysis (LTEA) Assay for Lipase C (LIPC) using HepaRG (AID 2283514)
Outline: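 Read-out is LIPC transcript level by TaqMan qRT-PCR, normalized to three housekeeping genes, after 48 h chemical treatment of human HepaRG liver cells. Curves span eight concentrations topping at 100 uM; activity in either direction scored relative to 0.5% DMSO.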

[9] = read-out: Lipoprotein lipase (LPL), LPL (gene 4023); assay: LTEA_HepaRG_LPL: Life Technologies and Expression Analysis (LTEA) Assay for Lipoprotein lipase (LPL) using HepaRG (AID 2283515)
Outline: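 Read-out is LPL transcript level by qRT-PCR, normalized to three housekeeping genes and fitted bidirectionally against the DMSO control. Human HepaRG cells received chemicals for 48 h at up to 100 uM.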

[10] = read-out: MicroRNA 122 (MIR122), gene 406906; assay: LTEA_HepaRG_MIR122: Life Technologies and Expression Analysis (LTEA) Assay for MicroRNA 122 (MIR122) using HepaRG (AID 2283516); further: the transcript read is the microRNA miR-122
Outline: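 Differentiated human HepaRG cells in serum-free induction medium exposed 48 h to 8 half-log concentrations from 100 uM in 0.5% DMSO, duplicate. MIR122 quantified by Fluidigm TaqMan qRT-PCR, normalised to ACTB, GAPDH, POLR2A; fold change fitted bidirectionally versus DMSO.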

[11] = read-out: matrix metalloproteinase-10 (MMP10), MMP10 (gene 4319); assay: LTEA_HepaRG_MMP10: Life Technologies and Expression Analysis (LTEA) Assay for matrix metalloproteinase-10 (MMP10) using HepaRG (AID 2283517)
Outline: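 Gain or loss of MMP10 mRNA is fitted relative to the 0.5% DMSO vehicle. The human hepatic line HepaRG receives a 48-hour serum-free exposure, in duplicate, with a maximum concentration of 100 uM.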

MYC, MYC (gene 4609) = assay: LTEA_HepaRG_MYC: Life Technologies and Expression Analysis (LTEA) Assay for MYC using HepaRG (AID 2283518)
Outline: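 MYC transcript changes, up or down relative to 0.5% DMSO, from TaqMan qRT-PCR normalized to three housekeeping genes. Human HepaRG cultures received chemicals for 48 h at eight half-log concentrations up to 100 uM, in duplicate.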

[12] = read-out: matrix metalloproteinase-3 (MMP3), MMP3 (gene 4314); assay: LTEA_HepaRG_MMP3: Life Technologies and Expression Analysis (LTEA) Assay for matrix metalloproteinase-3 (MMP3) using HepaRG (AID 2283519)
Outline: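 HepaRG, human; 48 h dosing, 8 conc. (max 100 uM, half-log), duplicate, 0.5% DMSO. Readout: MMP3 transcript by Fluidigm TaqMan qRT-PCR, ACTB/GAPDH/POLR2A-normalised. Gain or loss fitted vs DMSO.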

[13] = read-out: Paternally Expressed 10 (PEG10), PEG10 (gene 23089); assay: LTEA_HepaRG_PEG10: Life Technologies and Expression Analysis (LTEA) Assay for Paternally Expressed 10 (PEG10) using HepaRG (AID 2283520)
Outline: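 Differentiated HepaRG cells exposed 48 h in serum-free induction medium to eight half-log concentrations topping at 100 uM, 0.5% DMSO, in duplicate. PEG10 mRNA quantified by TaqMan qRT-PCR, normalized to ACTB, GAPDH and POLR2A; bidirectional fit versus DMSO.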

[14] = read-out: Nuclear factor NF-kappa-B p105 subunit (Homo sapiens) (UniProt P19838); assay: LTEA_HepaRG_NFKB1: Life Technologies and Expression Analysis (LTEA) Assay for Nuclear Factor Kappa B Subunit 1 (NFKB1) using HepaRG (AID 2283521)
Outline: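 HepaRG, 48 h exposure; 8-pt half-log series from 100 uM in 0.5% DMSO; duplicates. Readout: NFKB1 mRNA by qRT-PCR (Fluidigm arrays), housekeeping-normalized. Gain/loss fit vs DMSO baseline.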

[15] = read-out: Protein phosphatase 2A (PPP2R4), PTPA (gene 5524); assay: LTEA_HepaRG_PPP2R4: Life Technologies and Expression Analysis (LTEA) Assay for Protein phosphatase 2A (PPP2R4) using HepaRG (AID 2283522)
Outline: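 Differentiated human HepaRG cells in serum-free induction medium were exposed 48 h to 8 concentrations (top 100 µM, half-log steps, duplicate) in 0.5% DMSO. PPP2R4 mRNA was measured by TaqMan qRT-PCR, normalised to ACTB, GAPDH and POLR2A, and fitted bidirectionally versus DMSO.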

[16] = read-out: Phosphatase and tensin (PTEN), PTEN (gene 5728); assay: LTEA_HepaRG_PTEN: Life Technologies and Expression Analysis (LTEA) Assay for Phosphatase and tensin (PTEN) using HepaRG (AID 2283523)
Outline: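 Read-out is PTEN transcript level by multiplexed TaqMan qRT-PCR after 48 h chemical treatment of human HepaRG cultures in serum-free induction medium. Concentrations spanned 100 uM downward in half-log steps, 0.5% DMSO throughout; activity fitted in both directions against vehicle.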

[17] = read-out: solute carrier (SLC22A1), SLC22A1 (gene 6580); assay: LTEA_HepaRG_SLC22A1: Life Technologies and Expression Analysis (LTEA) Assay for solute carrier (SLC22A1) using HepaRG (AID 2283524)
Outline: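 HepaRG (human liver line), 48 h dosing in serum-free induction medium; 8 conc., half-log down from 100 uM, 0.5% DMSO vehicle, duplicates. Endpoint: SLC22A1 mRNA, qRT-PCR, housekeeping-normalized; gain/loss fit vs DMSO.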

[18] = read-out: Pyruvate Dehydrogenase Kinase 4 (PDK4), PDK4 (gene 5166); assay: LTEA_HepaRG_PDK4: Life Technologies and Expression Analysis (LTEA) Assay for Pyruvate Dehydrogenase Kinase 4 (PDK4) using HepaRG (AID 2283525)
Outline: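 In this multiplexed human HepaRG expression assay, cells are treated 48 h with test chemicals across an eight-point range starting at 100 uM. PDK4 mRNA changes, normalized to ACTB/GAPDH/POLR2A, are fitted in both directions relative to vehicle.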

[19] = read-out: NAD(P)H dehydrogenase [quinone] 1 (NQO1), NQO1 (gene 1728); assay: LTEA_HepaRG_NQO1: Life Technologies and Expression Analysis (LTEA) Assay for NAD(P)H dehydrogenase [quinone] 1 (NQO1) using HepaRG (AID 2283526)
Outline: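 Differentiated human HepaRG cells in serum-free induction medium, dosed in duplicate for 48 h at 8 half-log concentrations up to 100 uM in 0.5% DMSO. NQO1 mRNA by qRT-PCR normalized to ACTB, GAPDH, POLR2A; bidirectional fit versus DMSO baseline.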

Measured: AC50

Sequence of Nuclear factor NF-kappa-B p105 subunit (Homo sapiens) (P19838 whole entry, looked up): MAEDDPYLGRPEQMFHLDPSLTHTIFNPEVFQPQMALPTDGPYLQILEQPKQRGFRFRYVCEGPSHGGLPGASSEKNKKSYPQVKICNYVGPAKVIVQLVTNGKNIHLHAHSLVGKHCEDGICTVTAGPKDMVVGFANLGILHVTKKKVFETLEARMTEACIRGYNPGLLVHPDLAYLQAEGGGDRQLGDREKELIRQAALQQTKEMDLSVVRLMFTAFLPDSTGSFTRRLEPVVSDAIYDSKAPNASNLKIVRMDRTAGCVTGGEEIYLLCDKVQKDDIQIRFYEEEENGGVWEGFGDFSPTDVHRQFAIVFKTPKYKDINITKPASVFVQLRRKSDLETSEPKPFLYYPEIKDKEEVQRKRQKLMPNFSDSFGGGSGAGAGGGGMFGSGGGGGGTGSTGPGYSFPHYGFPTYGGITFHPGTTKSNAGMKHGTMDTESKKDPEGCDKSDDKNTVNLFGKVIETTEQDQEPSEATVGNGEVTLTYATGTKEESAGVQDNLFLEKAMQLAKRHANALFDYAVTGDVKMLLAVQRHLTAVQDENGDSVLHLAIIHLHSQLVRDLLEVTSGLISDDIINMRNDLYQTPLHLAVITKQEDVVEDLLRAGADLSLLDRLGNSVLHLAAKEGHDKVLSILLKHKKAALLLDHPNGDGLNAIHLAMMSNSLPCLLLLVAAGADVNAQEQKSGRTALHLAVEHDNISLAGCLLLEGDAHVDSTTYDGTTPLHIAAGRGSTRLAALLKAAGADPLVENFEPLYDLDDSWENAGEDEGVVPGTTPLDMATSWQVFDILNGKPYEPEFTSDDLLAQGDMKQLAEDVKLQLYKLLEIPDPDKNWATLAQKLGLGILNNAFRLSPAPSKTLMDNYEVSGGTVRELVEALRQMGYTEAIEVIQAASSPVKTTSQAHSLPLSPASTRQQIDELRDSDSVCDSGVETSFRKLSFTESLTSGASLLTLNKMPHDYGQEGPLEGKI

c1ccc2[nH]c(-c3cscn3)nc2c1
active: [2] 29 µM | [6] 35.2 µM | MYC, MYC (gene 4609) 40 µM | [13] 26.6 µM | [18] 15.8 µM
inactive: all other assays above

CCSC(=O)N(CC(C)C)CC(C)C
not listed: [18]
inactive: all other assays above

CCOC(=O)NCCOc1ccc(Oc2ccccc2)cc1
inactive: [1] | [5] | [7] | [14] | [15] | [16] | [19]
active: [2] 73.1 µM | [3] 77.9 µM | [4] 20.7 µM | [6] 89.8 µM | [8] 89 µM | [9] 81.6 µM | [10] 75.3 µM | [11] 50 µM | MYC, MYC (gene 4609) 79.9 µM | [12] 50 µM | [13] 29 µM | [17] 84.9 µM
